An excerpt weighted towards active compounds, which were near 1.4% of everything screened.
Mtb MbtI inh: inhibitors of Mycobacterium tuberculosis siderophore enzyme MbtI; inhibition, % (concentration not given with the values); purified MbtI enzyme, fluorescence intensity read-out; P9WFX0; actives 0.89% (n = 100,000); in the data active = inhibition mostly above about 56%, no sharp cut-off; inactive = mostly below about 77%
PV pol inh: poliovirus RNA polymerase inhibition; P03300; AID 588519; % elongation, % (compound at 16.7 µg/mL); actives 0.66% (n = 150,000); poliovirus polymerase elongation, fluorescence polarization; active compounds read low; in the data active = % elongation below about 90%
Target sequence (P03300 1749-2209 limits assumed): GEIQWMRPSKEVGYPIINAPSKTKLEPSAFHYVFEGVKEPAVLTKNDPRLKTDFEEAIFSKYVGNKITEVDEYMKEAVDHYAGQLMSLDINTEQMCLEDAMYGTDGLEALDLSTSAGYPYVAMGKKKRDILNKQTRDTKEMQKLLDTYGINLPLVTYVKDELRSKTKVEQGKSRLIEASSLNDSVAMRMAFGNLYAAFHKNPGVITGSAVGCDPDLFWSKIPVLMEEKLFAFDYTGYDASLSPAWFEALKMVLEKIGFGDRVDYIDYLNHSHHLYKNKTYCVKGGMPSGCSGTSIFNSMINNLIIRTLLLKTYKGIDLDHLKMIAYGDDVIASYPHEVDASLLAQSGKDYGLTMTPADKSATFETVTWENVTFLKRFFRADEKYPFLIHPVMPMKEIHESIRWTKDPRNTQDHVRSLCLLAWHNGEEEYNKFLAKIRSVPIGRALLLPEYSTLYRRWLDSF
AID504770: growth inhibitors of E. coli YBA685 in a screen for V. cholerae RctB (chromosome II replication) inhibitors; E. coli YBA685 rctB-dependent plasmid, OD600 growth, 3 h; active compounds read low; z-score (concentration not given with the values); actives 0.27% (n = 130,000); AID 504770; in the data active = z-score below about -2, passing the limit was not always enough
MenB inh: Mtb MenB enzyme inhibition. actives 0.43% (n = 100,000). AID 540299. P9WNP5. inhibition, % (concentration not given with the values). MenB enzyme assay, absorbance read-out; in the data active = inhibition above about 21%, passing the limit was not always enough
A number is an active result; n = inactive; x = no result shown; ! = not confirmed by another sample.

SMILES	Mtb MbtI inh	PV pol inh	AID504770	MenB inh
COc1ccc(Br)c(-c2nc(-c3ccccc3)no2)c1	x	x	n	x
CCOc1cc(S(=O)(=O)NCc2ccc(OC)cc2)c(OCC)cc1-n1cnnn1	n	n	n	n
CC(C)c1ccc(C2C(C#N)=C(N)SC(N)=C2C#N)cc1	x	n	n	n
CN(C)S(=O)(=O)c1ccc2c(c1)oc(=O)n2C	n	n	n	27
CCOC(=O)C1=C(CSc2nnc(-c3cccs3)n2-c2ccccc2)NC(=O)NC1C (stereo not drawn)	n	n	-2.45	n
O=S1(=O)CCC(n2nnnc2-c2ccccc2)C1 (stereo not drawn)	x	x	-2.8	x
COC(=O)c1sc(N)c(C(=O)OC)c1CSc1nnc(Cc2csc(C)n2)o1	n	n	n	n
CCc1nnc(NC(=O)C2CCCCC2)s1	100	n	n	n
CSC1=C(C#N)C(=O)NC(c2ccc(Cl)cc2)S1 (stereo not drawn)	n	88	n	n
CCn1c(SCc2nc3ccccc3[nH]2)nc2ccccc21	x	x	n	x
O=C(O)COc1ccc(/C=C2\COc3ccccc3C2=O)cc1	n	n	n	n
COCCn1c(=O)[nH]c(=O)c2c(C)cc(-c3ccc(F)cc3)nc21	n	n	n	n
Cc1nc2sccn2c1-c1nc(-c2ccc(Br)o2)c(C(=O)c2ccc3c(c2)OCCO3)s1	98.0	n	n	n
COc1ccc(CNC(=O)c2cn[nH]c2-c2ccc(OC)cc2)cc1	n	n	n	n
CCn1c(C)nc2cc(OC)ccc21	n	n	n	x
O=C(O)CCC(=O)c1ccc(Br)cc1	n	90.0	-3.1	x
O=C(Cc1cccc(C(F)(F)F)c1)Nc1nnc(-c2ccccc2)o1	n	n	n	n
O=C1NC(=O)C(=C/C=C/c2ccccc2)C(=O)N1	77.6	n	n	n
CCN(C(=O)CSc1nc2ccccc2n1CCC#N)C1=CCCC1	n	n	n	n
Cc1ccc(Nc2nnc(SCc3nc4sc(C(=O)O)c(C)c4c(=O)[nH]3)s2)cc1C	n	81	n	n
N#CCn1c(Cc2ccccc2)nc2ccccc2c1=O	n	n	n	48
COC(=O)c1c(NC(=O)Cc2cccs2)sc2c1CCCC2	n	n	n	39.3
COc1ccccc1-n1c(C)nc(=O)c(-c2ccccc2)c1C	n	n	n	n
Cc1ccc(-c2ccnc(-c3ccc(O)cc3)n2)cc1	x	x	n	x
CCC(c1nnc(SCC(=O)NCCc2ccc(Cl)cc2Cl)o1)N(C)C (stereo not drawn)	79	n	n	n
SMILES	Mtb MbtI inh	PV pol inh	AID504770	MenB inh
N#Cc1cccc(C(c2nnnn2Cc2ccccc2)N2CCCC2)c1 (stereo not drawn)	n	n	n	29
CC1CN(C(=S)NCCc2ccccc2)CC(C)O1 (stereo not drawn)	n	n	n	n
CC(C)c1ccc(N2C(=O)C=CC2=O)cc1	101.3	n	n	n
CCCCN(C)Cc1cccc(OC)c1OC	n	n	n	n
COC(=O)c1ccc2nc(NC(=O)CN3C(=O)CCC3=O)sc2c1	x	75.0	n	n
Cc1nc(CSc2n[nH]c(C(C)(C)C)n2)cs1	n	n	n	n
O=C(O)CCN1CCCC1	n	n	n	n
CCOc1ccc(NC(=O)c2cn(CC(C)C)c(=O)c3c2c2ccccc2n3C)cc1	n	n	-2.9	n
COc1cccc(C2NC(=O)NC(C)=C2C(=O)Nc2ccccc2C)c1OC (stereo not drawn)	n	n	n	n
CN1CCN(S(=O)(=O)c2ccc(SCC(=O)NC3C4CC5CC(C4)CC3C5)nc2)CC1 (stereo not drawn)	n	n	n	n
CCOC(=O)c1c(C)[nH]c(C)c1S(=O)(=O)N1CCCC(C(=O)Nc2ccccc2OCC)C1 (stereo not drawn)	x	-7.0	x	x
O=C1NC(=O)NC(=C/C=C/c2ccc(-c3ccc(Cl)cc3Cl)o2)N1	57	n	n	n
N#CC(C#N)=Cc1c(Cl)nc2sccn12	n	67	n	n
COC(=O)C1C(O)=C(C=Nc2ccccc2)C(=O)CC1(C)C (stereo not drawn)	n	n	n	34
O=[n+]1c2c(n([O-])c3ccccc31)CCC2	n	n	-3.3	n
S=c1nc2c(n[nH]1)c1ccccc1n2Cc1ccccc1	x	73.0	n	n
CCCCn1c(=O)[nH][nH]c1=S	77.9	n	n	n
CC(C)n1c2ccccc2c2n[nH]c(=S)nc21	n	n	n	n
N#CC(C#N)=Cc1ccc(O)c(Cl)c1	61	n	n	n
S=c1[nH]nc(Cc2cccc3ccccc23)n1/N=C/c1ccco1	65	n	n	n
NC1=CC(=O)c2ccccc2C1=O	n	88	-2.4	n
NC(=O)CN1C(=O)C(O)(CC(=O)/C=C\c2ccccc2)c2ccccc21 (stereo not drawn)	n	n	n	43
COc1cc(/C=N/N=C(N)N)ccc1OC(=O)c1ccc(C)cc1	n	n	-9.6	n
CCC1COC(c2cccn2C)=N1 (stereo not drawn)	n	x	n	x
Cc1ccc(S(=O)(=O)N(O)c2ccc(Cl)cc2)cc1	83	n	n	x
SMILES	Mtb MbtI inh	PV pol inh	AID504770	MenB inh
CCOc1ccccc1CNC(=O)c1ccc2c(c1)ncn2C1CCCC1	x	x	n	x
CNc1sc(C(=O)c2cccs2)c(N)c1-c1nc2ccccc2s1	97	n	n	n
CC(=O)NCCNCc1ccc(OCc2csc(C)n2)cc1	n	n	n	n
COc1cc2c(cc1OC)C1CCCN1C(C)(C)C2 (stereo not drawn)	n	n	n	n
CCOC(=O)[C@@H]1Nc2ccc(C(=O)O)cc2[C@@H]2C=CC[C@H]12	n	68	n	n
N#Cc1cc(C(=O)c2cc(Br)ccc2O)cn(-c2ccccc2F)c1=O	n	n	n	x
CC1CN(C(=S)c2ccccc2)CC(C)O1 (stereo not drawn)	68	n	n	n
COC1(C)COC(C)(OC)CO1 (stereo not drawn)	n	n	n	x
NC1CCc2cc(O)c(O)cc2C1 (stereo not drawn)	92.5	n	x	x
Cc1cccc(N2C(=O)CC(Sc3ncn[nH]3)C2=O)c1 (stereo not drawn)	99.3	n	n	n
Cc1cc(-n2c(C)cc(C(=O)COC(=O)C34CCC(=O)N3c3ccccc3S4)c2C)no1 (stereo not drawn)	n	n	n	n
CC1=C/C(=N\Nc2ccccc2Cl)CC1	72	n	n	n
Cn1c(N/C(=C/C(=O)c2cccs2)C(F)(F)F)nc2ccccc21	n	n	n	n
Nc1c(C(=O)N2CCOCC2)nnn1-c1ccccc1	n	n	n	n
COC(=O)C1=C(Nc2cccc(-c3nn(C)cc3Br)c2)CSC1	x	x	n	x
O=C(/C=C/S(=O)(=O)c1ccc(Br)cc1)c1ccc(F)cc1	x	x	n	x
CSC1=C(C#N)C2(CCCC2)C(C#N)C(=O)N1 (stereo not drawn)	n	n	n	x
OC(COCC1CC=CCC1)CN(Cc1ccccc1)Cc1ccccc1 (stereo not drawn)	x	86.0	n	n
CCCCc1ccc(N2C(=O)C=CC2=O)cc1	97.6	n	n	x
O=c1[nH][nH]c(=S)n1C1Cc2ccccc2C1	67	n	n	n
O=C(O)CCC(=O)c1ccc(I)cc1	n	n	n	x
CC(C)COC(=O)c1c(N)n(-c2ccc(S(N)(=O)=O)cc2)c2nc3ccccc3nc12	n	x	n	n
Cc1nc2ncnn2c(C)c1CCC(=O)N(C)CC(=O)Nc1ccc(OC(F)(F)F)cc1	n	n	n	n
C=CCn1c(=N)c(C(N)=O)cc2c(=O)n3ccccc3nc21	n	n	n	n
O=C1C=CC(=NS(=O)(=O)c2cccs2)C=C1	x	x	n	x
Cc1cc2nc(N3C(=N)SCC3=O)sc2cc1C	n	n	n	n
Cc1ccc(-n2cccc2)c(O)c1	n	x	n	x

Assay outcomes from PubChem.
